Reference: PubChem BioAssay AID743187 (National Center for Advancing Translational Sciences (NCATS), 2013)
This is one part of the list. Entries that show only a call come without a potency. Records with an inconclusive call do not appear. Active and inactive are the calls of the source. The call rests on the fitted dose curve; in most records, active means well fitted inhibition curve with a large enough effect; inconclusive means small, poorly fitted or top-dose-only effect; inactive means no such curve, though single readings can be large or run the other way.

Biological target: Peroxisomal multifunctional enzyme type 2 (Homo sapiens) (UniProt P51659)
Sequence (P51659 whole entry, looked up): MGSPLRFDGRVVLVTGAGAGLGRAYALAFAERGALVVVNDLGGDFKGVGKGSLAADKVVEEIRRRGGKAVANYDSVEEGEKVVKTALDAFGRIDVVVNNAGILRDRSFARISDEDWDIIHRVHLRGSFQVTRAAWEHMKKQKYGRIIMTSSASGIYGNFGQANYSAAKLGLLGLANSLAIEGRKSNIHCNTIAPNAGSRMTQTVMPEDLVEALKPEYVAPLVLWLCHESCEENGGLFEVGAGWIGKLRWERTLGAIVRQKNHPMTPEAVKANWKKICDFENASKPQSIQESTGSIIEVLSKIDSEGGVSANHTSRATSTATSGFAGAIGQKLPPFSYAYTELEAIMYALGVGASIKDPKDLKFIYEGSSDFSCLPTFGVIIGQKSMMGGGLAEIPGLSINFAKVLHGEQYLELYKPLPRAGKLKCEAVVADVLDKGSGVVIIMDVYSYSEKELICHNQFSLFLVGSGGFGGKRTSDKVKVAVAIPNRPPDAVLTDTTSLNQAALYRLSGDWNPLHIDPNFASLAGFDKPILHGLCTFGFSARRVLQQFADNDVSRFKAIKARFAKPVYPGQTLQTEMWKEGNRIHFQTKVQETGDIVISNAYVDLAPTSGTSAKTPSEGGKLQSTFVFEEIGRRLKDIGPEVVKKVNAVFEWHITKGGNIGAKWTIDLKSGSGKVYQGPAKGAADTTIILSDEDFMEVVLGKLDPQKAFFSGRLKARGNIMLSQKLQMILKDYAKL
Assay: Extended Characterization of HPGD Inhibitors: Counterscreen Against HSD17b4
Conditions: purified HSD17B4, estradiol/NAD+, NADH fluorescence; series mostly up to 57.1 µM
Excerpt: The central role of HPGD is to inactivate prostaglandins such as prostaglandin E2 (PGE2) or prostaglandin D2 (PGD2). These prostaglandins are involved in a number of processes, including inflammation, differentiation, and cellular signaling, which makes HPGD an important target for pharmacological intervention. The […] enzyme 17b-hydroxysteroid dehydrogenase […] (HSD17b4 catalyzes the NAD+-dependent oxidation of a variety of substrates including acyl-CoAs, androgens and neurosteroids, as well as bile acids. HSD17b4 activity was screened by utilizing an electron donor (estradiol) and NAD+ as an electron acceptor/cofactor. An increase in the fluorescence intensity due to conversion of NAD+ to NADH was used to measure the enzyme activity.. NIH Chemical Genomics Center [NCGC] NIH Molecular Libraries Probe Centers Network [MLPCN] MLPCN Grant: MH084681 Assay Submitter (PI): Structural Genomics Consortium
3 uL of enzyme (final concentration 100 nM) or buffer were dispensed into a 1,536-well solid-bottom black plate (Greiner Bio One, Monroe, NC) followed by pin-tool transfer (23 nL) of compound (final concentration range 324 pM to 57.2 uM) and control (CID-24867619, final concentration range 5.23 nM to 11.4 uM). Samples were incubated (RT, protected from light) for 15 minutes followed by a 1 uL substrate addition of NAD+ and Estradiol (final concentrations of 1 mM and 50 uM, respectively, in 15% DMSO). Plates were centrifuged at 1,000 rpm for 15 seconds, then read immediately on a ViewLux High-throughput CCD imager (Perkin-Elmer) equipped with standard UV fluorescence optics (340 nm excitation, 450 nm emission), incubated for 1 hour (RT, protected from light) followed by a second read. Data were normalized ([…]) against no-enzyme (positive) and enzyme-containing (neutral) wells.

Row | Structure (SMILES) | Potency
1 | COc1cccc(NC(=S)N2CCN(c3ccccc3C(F)(F)F)CC2)n1 | inactive
2 | FC(F)(F)c1cccc(N2CCN(C(=S)Nc3ccncc3)CC2)c1 | inactive
3 | COc1ccnc(NC(=S)N2CCN(c3ncc(C(F)(F)F)cc3Cl)CC2)c1 | inactive
4 | Cc1cc(C)nc(NC(=S)N2CCN(c3ccc4nonc4c3)CC2)c1 | inactive
5 | COc1cccc(NC(=S)N2CCN(c3ccc(Cl)cc3Cl)CC2)n1 | inactive
6 | Cc1cc(C)nc(NC(=S)N2CCN(c3cccc(C#N)c3)CC2)c1 | inactive
7 | Cc1cc(C)nc(NC(=S)N2CCN(c3ccc(Cl)cc3C(F)(F)F)CC2)c1 | 24.1 µM (active)
8 | Cc1cc(-c2nnc3n2CCCCC3)c(C)n1-c1cccc(Cl)c1 | inactive
